Consider 88 sequences from the supplement of paper PMC11417369.

Whole data set: some 25,000 sequences, median “ln(normalized median fluorescence intensity)” near 9.7, cut for the highest 2% near 11. This excerpt belongs to a sample that is enriched for the highest values.

This test concerns PfAP2-HC AP2 domain (GST-tagged). Kind of test: gcPBM binding intensity (ln(normalized median fluorescence intensity)); higher = stronger DNA binding. The procedure, abridged: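 Binding intensity is defined as the maximum Masliner-normalised natural-log median intensity across replicate spots for either probe orientation. It was measured on an Agilent 4 × 180k array of primer-extended double-stranded 36-bp intergenic genomic probes and negative controls, to which GST-tagged P. falciparum DNA-binding domains made in E. coli were applied for 1 h in 1× PBS with 1% milk, 0.2 mg/ml BSA, 0.5% salmon testes DNA and 0.03% Triton X-100. Detection was by Alexa488 anti-GST antibody and scanning at 488 nm.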
With “TTATTTATTCTATGTGCATGTTATTTTTTTTTTTCG [TGCATGCA_site262]”, the “gcPBM binding intensity (ln)” value was determined as 9.73. The result for “TATTTATGCACGCGTGCACACACATATGAAAAAAGG [CACACA_site9090]” reads 9.87; that for “TATATGCTATAATATACACACATACCTATATTTATA [CACACA_site6383]”, 9.94. Consider “AATAAATATAGGTACACACACAAATATGTACATATC [CACACA_site6976]”, for which the “gcPBM binding intensity (ln)” value stood at 10.2.

With “AACTTGTATTTATACACACACACACTAGCTTTTTTT [CACACA_site5132]”, the “gcPBM binding intensity (ln)” value was 10.4. The result for “TATCCATATTTGTTCACACACACACCGATTTATATA [CACACA_site5888]” reads 10.2. Turning to “TTTTTGTAATGACACACACACAAACAGAAAAAATAA [CACACA_site7062]”, the “gcPBM binding intensity (ln)” value was determined as 10.2. The value for “CAAGCACAGAAACACACACACACACCGACACAGACA [CACACA_site4359]” was 10.9; that for “GTATTCAAAAGTGAAACATGCAATAATATATATATA [TGCATGCA_site617]” was 9.63; that for “TACCAAAATAGACACACACACAAAATATGTAAATAT [CACACA_site6963]” was 11. The result for “TTTTTTTTTTTTCTGTGTACATATATAATATATATA [XGTACX_site1592]” reads 9.7; that for “TCAATAAAAAAAAACGCACACACAAATATATTCCAT [CACACA_site1223]”, 11. The result for “TATACGCAGAAACACACACACAAAAAAAAAAAAAAA [CACACA_site427]” reads 10.5; that for “TATAAATATAAATACACACACACATCAATACAGATA [CACACA_site5850]”, 11.

“AAAGGATATAGACACACACACACATATATATATATA [CACACA_site2200]”: the “gcPBM binding intensity (ln)” value came to 11.4.

For “TAAAACAAAATAACATGTACAAAAAAAAAAAAAAAA [XGTACX_site2915]”, the “gcPBM binding intensity (ln)” value was found to be 9.24. Take “TCAAGTTTATATTAACTATTTATGAAAAAAAAAAGA [CACACA_negctrl_site902]”: the “gcPBM binding intensity (ln)” value stood at 9.38. The result for “GCATCTCATTTGTGATGTACTATATTATCCGTTTTT [XGTACX_site7576]” reads 9.71; that for “ATATATTGATATATGTGTACATAGCTTATTTCATTT [XGTACX_site1800]”, 9.74; that for “TATAAAAATAAGCACACACACAAATATATATTTATT [CACACA_site922]”, 10.3. The result for “TTAAGTCCGTTAACAGTGCATTTTTTCTTTTATGTA [GTGCAC_site9867]” reads 9.58.

In the case of “TAAACACCCATACATACACACATACATACACCCATA [CACACA_site5125]”, the “gcPBM binding intensity (ln)” value is 10. In the case of “TTTTTTTTTATAGCTAAACACACATAAGAATATATG [CACACA_site8282]”, the “gcPBM binding intensity (ln)” value came out at 9.61. The value for “TATGGAATAAATTTATCCATACATCTTATAACATAT [XGTACX_negctrl_site500]” was 9.63; that for “AAATATATATACCACACACACATACCTCTATTTGTA [CACACA_site1854]” was 11.1; that for “ATAATAAGCAGACACACACACACAAAAAAAAAAAAA [CACACA_site6477]” was 11. The value for “CATATAAAAATATGCACACACAGGAATACAAACATA [CACACA_site684]” was 10.3.

Turning to “GAAAAATTAAAACCTACACACACATTTAAAAAAAAA [CACACA_site9005]”, the “gcPBM binding intensity (ln)” value amounted to 11. The value for “AATACATGCTTATTTTAACACACAAATGGTAGTAAT [CACACA_site8154]” was 9.83. The result for “AATGTACACCCACCCACACACAAACAAATATATATA [CACACA_site5521]” reads 10.3; that for “ATTTGGCATAAACACACACACACACCCACCCACATA [CACACA_site8096]”, 10.9; that for “ACATATACAAGACACACACACAACGTTTTAATAAAT [CACACA_site7017]”, 11.2. The result for “AAAATATATTAAGGCACACACATACATATATATATA [CACACA_site3723]” reads 10.7; that for “TTTATTAATAAACACACACACACACCCAAAATAAAA [CACACA_site7966]”, 11; that for “AAAAAATACAAACACACACACACACCCATATATATA [CACACA_site3560]”, 11. For the sequence “GGTGATAATAAGCATACACACACACCCAAAAAAAAA [CACACA_site8137]”, the “gcPBM binding intensity (ln)” value worked out at 10.2. The result for “TGTATGTTTATTTATCGTACATATATATATATATAT [XGTACX_site7315]” reads 10.1; that for “TTCTTTTCTTCTACATGTACAAATATTATATATATA [XGTACX_site2996]”, 9.97. The result for “CAGGCACTAATAAACACACACATATAAATATAAATA [CACACA_site6320]” reads 10.1; that for “ATCAACATTATGTTTAGTACTTAGTGAATTGTTAAT [XGTACX_site4913]”, 9.65; that for “TCTTGATCTTATATATATCTACAATATTTTATACAT [TGCATGCA_negctrl_site569]”, 10.2.

Regarding “ATGGGACAGATATATACACACATATAAATATAAATA [CACACA_site6684]”, the “gcPBM binding intensity (ln)” value came to 10. On to “GTTTGATTAAACTTGACACACATATATATAAATATA [CACACA_site1784]”, for which the “gcPBM binding intensity (ln)” value was 9.65.

Regarding “TAATTTTTGAAACACACACACATATATATATATATA [CACACA_site94]”, the “gcPBM binding intensity (ln)” value was determined as 10.5.

“ATTAATAAATAAATGACACACACACCCACAAAAAAA [CACACA_site8839]”: the “gcPBM binding intensity (ln)” value was 11.3. The result for “CATACATACAAACACACACACACACCGATATATATA [CACACA_site8952]” reads 10.7; that for “ACCGTGGGAGGACACACACACACACCCACATATATA [CACACA_site4339]”, 10.8. The result for “ATGGTACATACATACACACACACAAAAAAAAAAAAA [CACACA_site1578]” reads 11.3; that for “TTTTTTTTTGAATACAGTACACAAGTGTTAAGTTTA [XGTACX_site7069]”, 9.36. The result for “CATACCTATAGACACACACACACACGCACGCACAAA [CACACA_site6374]” reads 10.4.

Take “GGCATACACGGACACACACACACACCGACATATATA [CACACA_site4493]”: the “gcPBM binding intensity (ln)” value stood at 11.5.

For the sequence “ATGTATGGAAATTTTACACACAAGAGTAGTTTAAAA [CACACA_site1710]”, the “gcPBM binding intensity (ln)” value amounted to 9.9. The value for “CCAACAAAAATAAGCACACACAAATATACATACATA [CACACA_site3606]” was 11.1. The result for “GCAAAATAAAGAAGCACACAAAAATGAAATATATAT [CACACA_site3651]” reads 9.96; that for “TATATATAGAAACACACACACATATATATATATATT [CACACA_site4115]”, 10.5. The result for “ATTTTTATTAGTTATTGTACTTATTATTTATTAATT [XGTACX_site2568]” reads 9.78; that for “TAATAAATCAAATGCACACACACAAAAAAAAAAAAA [CACACA_site161]”, 10.3; that for “CACTTAAAAAGCTAACGTACAAATACACATATATAA [XGTACX_site1851]”, 9.66. With “AAAAAATAGTGGTATGCATGTCCCTTGTATTTTCTT [TGCATGCA_site587]”, the “gcPBM binding intensity (ln)” value came out at 9.63. Turning to “CTTATACATTATTAACGTACATGTTATATGAATAAC [XGTACX_site5752]”, the “gcPBM binding intensity (ln)” value was 9.6. Take “TATAACTTTTTTAATACACACAAATATTTATTTATA [CACACA_site7425]”: the “gcPBM binding intensity (ln)” value was 9.61. In the case of “TTTATTTATTAATACACACACACACGCCCACAAAAT [CACACA_site6253]”, the “gcPBM binding intensity (ln)” value was 10.5.

For “ATATACATTAAATGAACACACATAAATAAATTACAT [CACACA_site2852]”, the “gcPBM binding intensity (ln)” value turned out to be 9.89.

Consider “TATTATTTATATGATACACACGTACATATACACATA [CACACA_site9275]”, for which the “gcPBM binding intensity (ln)” value is 9.86. The value for “CCAATTCAAATATGCACACAAATTTGAAAACGATTA [CACACA_site3607]” was 9.71; that for “AGTATACGCAAACACACACACACAAAAAAAAAAAAA [CACACA_site426]” was 11.2; that for “ATATATACCTAAGACACACACATATAGATTTATATA [CACACA_site6498]” was 10.4. As to “TAATAAAACATATATACACACATTATAAATACATAT [CACACA_site5014]”, the “gcPBM binding intensity (ln)” value came out at 10. The result for “TATACATATATATACACACACACATATATATATATA [CACACA_site1299]” reads 10.1; that for “TAAAAAATATAAACTGCACACACACTAATAAAGAAA [CACACA_site8119]”, 11.1.

On to “ACAAGAATACACCACGCACACACACTAGAGAAAAAA [CACACA_site9276]”, for which the “gcPBM binding intensity (ln)” value turned out to be 11.6. The value for “CAGATAGACTTATATGCATGCATTCACCTGCCAACA [TGCATGCA_site158]” was 9.66. The result for “TAATTATGCGGACACACACACACACCCAACTAAAAA [CACACA_site5427]” reads 10.9. The result for “ATATTTGTAATTATTAAACACACACTAATTATATAT [CACACA_site8803]” reads 9.9. In the case of “AAAAAAAAAAGACACACACACACATACACATACATA [CACACA_site7362]”, the “gcPBM binding intensity (ln)” value was 11.1.

As for “TCTTTTTTTTTACATACTTTTTTCCTTTTTTTTTTA [CACACA_negctrl_site1429]”, the “gcPBM binding intensity (ln)” value was 9.71. The result for “CATATAATATTTGAAACTATATATAAATATAAGGTA [TGCATGCA_negctrl_site19]” reads 9.52; that for “AAAAAAAACAAACACACACACAAATATTTATATATT [CACACA_site436]”, 10.5; that for “AAAAAAAAAAAAAACACACACACAATAGTATATAAA [CACACA_site957]”, 10.3.

Turning to “TGAATATTTCTATATACACACATATATATATATATA [CACACA_site3451]”, the “gcPBM binding intensity (ln)” value was 9.74. For “TATAAAACACACACACATATATATATATATTTATAT [TGCATGCA_negctrl_site48]”, the “gcPBM binding intensity (ln)” value came to 11.2.

In the case of “TTAATGTACAGACACCCACACACAAACAAATATATA [CACACA_site8888]”, the “gcPBM binding intensity (ln)” value stood at 10.2. The value for “AGCACATTATTCAAAAGTACAAATAGGTATTGTATA [XGTACX_site6107]” was 9.59; that for “TTTCCAAATTGTTGACGGACACTCACGAATAGTTAT [XGTACX_site5720]” was 9.63; that for “ATCAAGCACCAACACACACACACACCCCCACCCACA [CACACA_site370]” was 11.3.

On to “TACATGAATAAACTTACACACACCCATGCATACATA [CACACA_site97]”, for which the “gcPBM binding intensity (ln)” value is 10.4. The result for “ACCTATTTCAAACACACACACACACTAGCAAACATA [CACACA_site4695]” reads 10.9. The value for “AAAATACATAAACACACACACACACCGATATATATA [CACACA_site9186]” was 11.6.
